# Screening data: PubChem BioAssay, National Center for Advancing Translational Sciences (NCATS)
# Cycloheximide cs: counter-screen hit for Shiga toxin inhibitors, cycloheximide. actives 12% (n = 300,000). max response, %. cell reporter, cycloheximide protein synthesis inhibition counterscreen; in the data active = max response mostly above about 13%, no sharp cut-off; inactive = mostly below about 14%; note: read at 38.3 µM for the half of the compounds with a filed dose; 0% is about no effect
# Shiga inhibitor: blocks Shiga toxin action in Vero cells | Vero cells, Shiga toxin protein synthesis inhibition reporter | inhibition, % at 38.7 µM | actives 9.2% (n = 290,000) | AID 2315; in the data active = inhibition mostly above about 28%, no sharp cut-off; inactive = mostly below about 43%; note: 0% is about no effect
# Sm TGR block: inhibitors of Schistosoma mansoni thioredoxin glutathione reductase | Q962Y6 | purified TGR, DTNB reduction, TNB absorbance 405 nm | Potency, µM (series often up to 114 µM), for the others: at the highest dose activity change, negative = inhibition, actives largely listed as inhibitors | actives 3% (n = 360,000) | AID 485364; active = well fitted inhibition curve with a large enough effect; inconclusive = small, poorly fitted or top-dose-only effect; inactive = no such curve, though single readings can be large or run the other way; note: potency is the fitted concentration of half-maximal effect; % is set by controls: 0 for no effect and ±100 for the full control effect; nearly all actives have a fitted effect of over 60% in size
#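 Kinetic colorimetric format: TGR-catalysed, NADPH-driven DTNB reduction monitored via TNB absorbance. Enzyme dispensed at 20 nM; compound exposure 15 min at room temperature before reaction start.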
# FMDV antiviral: antivirals against foot and mouth disease virus; FMDV antiviral cell-based qHTS; Potency, µM (series often up to 57.9 µM), without a hit: top-dose activity change, negative = inhibition, actives largely listed as inhibitors; actives 1.2% (n = 410,000); AID 1159524; calls by dose curve; tested in HEK293T cells; note: read-out not given here; potency is the fitted concentration of half-maximal effect; % is set by controls: 0 for no effect and ±100 for the full control effect; nearly all actives have a fitted effect of over 45% in size
# * marks the source's active call; other numbers are inactive results; ? = inconclusive; nt = not tested or not shown; + = active, no number; ! = a repeat was not active; [ ] = another dose, or the depositor's remark. Only some compounds are listed: those with a hit (about 12% of all), similar ones and a draw of the others.
SMILES,Cycloheximide cs,Shiga inhibitor,Sm TGR block,FMDV antiviral
CC(c1ccon1)N(C)C(=O)c1cnn(-c2ncc3c(n2)-c2ccccc2CC3)c1C1CC1 (stereo not given),nt,nt,nt,25%
Cc1ccc(Cn2c(C(=O)O)c(CNCc3ccc(OC(C)C)cc3)c3ccc(C)cc32)cc1,nt,nt,4%,?
COc1cc(NC(=S)Nc2ncccc2C)cc(OC)c1OC,20*,41,nt,7%
CCOc1ccc(NC(=O)Cn2nc(-c3ccncc3)ccc2=O)cc1,nt,nt,9%,-3%
CCOC(=O)c1ccc(NC(=O)CSc2nc3ncc(Br)c(C)c3[nH]2)cc1,nt,nt,13%,-12%
O=C(Nc1ccc(Oc2ccccc2)nc1)C1CCCCN1Cc1ccc(OCCO)cc1 (stereo not given),22*,1,?,-5%
O=C(COc1ccccc1-c1ccccc1)NCCN1C(=O)S/C(=C\c2cccnc2)C1=O,2,-2,-6%,32µM*
Cc1ccccc1NC(=O)CCCCC(=O)Nc1ccccc1C,-3,nt,1%,-15%
O=c1[nH]c2ccccc2nc1C(F)(F)F,1,11,11%,6%
O=C(CCc1ccccc1)Nc1ccc2c(c1)C(=O)OC2,10*,29,6%,38%
Cc1cccc(NC(=O)N2CCC(CN3CCCCCC3)CC2)c1C,nt,nt,?,-6%
COC(=O)c1ccccc1NC(=O)c1cn2c3c(ccc(Cl)c3c1=O)OC(C)C2 (stereo not given),nt,nt,-4%,-8%
CCCCOc1ccc(-c2nc(SCC(N)=O)n[nH]2)cc1,34*,48,0%,62%
O=C(Nc1ccc2nc3ccccc3nc2c1)c1ccc(Br)cc1,6,5,-10%,-8%
NC(=O)c1ccccc1NS(=O)(=O)c1ccc(F)cc1,1,-21,-2%[57.1 µM],3%
COc1ccc(CN2CCC3(CC2)c2ccccc2[C@@H](NC(=O)c2ccccc2)[C@@H]3O)cc1O,nt,nt,nt,4%
Cc1cc(C(=O)N/N=C/c2cccn2C)no1,10,18*,0%,-25%
Cc1ccc(OCCCC(=O)Nc2sc3c(c2C(N)=O)CCC(C)C3)cc1 (stereo not given),nt,nt,1%,4%
COC(=O)CC1C(=O)NCCN1C(=O)c1ccc2oc(C(C)C)nc2c1 (stereo not given),9,15,-12%,35%
C=CC[C@H](CC(=O)N(CCO)Cc1ccccc1)C(=O)NC[C@H](OC(=O)[C@@H](CC=C)CC(=O)OC(C)(C)C)c1ccccc1,nt,nt,nt,-7%
Cc1ccc(SCC(=O)O/N=C(\N)c2cccnc2)cc1,17*,27,-6%,19%
CCOC(=O)C(=Cc1ccc(-n2ccnc2)cc1)C(=O)OCC,-8,-17,13µM*,22µM*
Cc1ccc(CNC(=O)c2c3c(nc4ccccc24)C(=O)N(C2CCCCC2)C3)cc1,nt,nt,4%,-19%
Cc1nn(-c2ccc(N3CCOCC3)nn2)c(C)c1CCC(=O)Nc1ccc(F)cc1,21*,10,-1%,17%
O=C(c1[nH]ncc1-c1cccc(Br)c1)C1CO1 (stereo not given),+,13,11µM*,35µM*
SMILES,Cycloheximide cs,Shiga inhibitor,Sm TGR block,FMDV antiviral
O=S(=O)(c1ccc(Cl)cc1)c1nc(-c2cccs2)oc1SCc1ccccc1F,nt,nt,-6%,22%
COCCC(=O)N1CCC(Oc2ccc(C(=O)NC3CCCCC3)cc2)CC1,-1,-2,6%,-4%
COc1ccc(OCC(=O)NC2CCCCCCC2)cc1,27*,42*,-1%,36%
O=C(Nc1cccc(Cl)c1Cl)c1cc(S(=O)(=O)N2CCCCC2)ccc1F,nt,nt,-5%,-5%
O=c1c2ccccc2nc(/C=C/c2ccc(Br)cc2)n1CCO,nt,nt,nt,-22%
O=C(CNC(=O)c1ccc(Br)o1)Nc1ncccc1O,nt,nt,45µM*,1%
Cc1cc2c(cc1C)NC(CC(=O)NCc1ccccc1)C(=O)N2 (stereo not given),26*,61*,-2%,58%
COc1ccc(/C=C2/C(=O)NC(=O)N(C3CCCCC3)C2=O)cc1CSc1ccccn1,-2,-2,35µM*,nt
COc1ccc(CNCCCSc2nnnn2-c2ccccc2)cc1,nt,nt,-2%,1%
COc1ccc(OC)c(CCNC(=O)c2cnn(-c3ccccc3)c2-n2cccc2)c1,nt,nt,0%,0%
CS(=O)(=O)N1N=C(c2ccc(Cl)cc2)CC1c1cccs1 (stereo not given),35*,35,-4%,10%
CCOC(=O)Cn1c(=O)n(C2CCCCC2)c2nc(-c3ccc(Cl)cc3)nc(C(N)=O)c21,nt,nt,26%,-11%
O=C(c1ccc(Cl)cc1)C1C2C(=O)N(c3ccccc3)C(=O)C2C2CCCN21 (stereo not given),1,19,?,-7%
Cc1ccccc1SCCNC(=O)c1ccccc1Br,43*,99*,7%,35%
COC(=O)c1ccc(NC(=O)CCN2CCCCC2)cc1,2,24,7%,-8%
O=C(Nc1ncc([N+](=O)[O-])s1)c1cccs1,37*,27*,-21%,?
COc1ccccc1Nc1nc(-c2cccs2)cs1,37*,77*,-14%,55%
Cc1cccc(NC2=C/C(=N/S(=O)(=O)c3cccs3)c3ccccc3C2=O)c1,14*,26,-17%,?
CC(C)=CCc1c(O)ccc(C(=O)Cc2ccccc2)c1O,2,-8,6%,?
COCCNC(=O)c1nc2ccccc2s1,24,44*,6%,43%
O=C(Nc1cccc([N+](=O)[O-])c1)NC1CCCCCCC1,32*,81*,?,-15%
O=C(Nc1ncc([N+](=O)[O-])s1)c1ccccc1Br,50*,65*,?,17%
Nc1ncnc2c1cnn2-c1ccccc1,29*,91*!,2%,5%
CC(=O)Nc1ccc(SC[C@H](CC(C)C)N2CCN(CCc3ccccc3)CCC2=O)cc1,-1,-5,?,-8%
Cc1ccc(C)c(CSc2ccc3nnc(-c4ccccn4)n3n2)c1,1,-20,-4%,22µM*
SMILES,Cycloheximide cs,Shiga inhibitor,Sm TGR block,FMDV antiviral
CCN(CC)S(=O)(=O)c1ccc2nc(NC(=O)c3ccc(Br)o3)sc2c1,nt,nt,-12%,9%
C=Cc1ccc(Cn2c(C(=O)O)c(CNCc3ccccc3)c3ccc(C)cc32)cc1,9,-4,-17%,?
CC(C)C[C@H](NC(=O)[C@H](CCCCN)NC(=O)CNC(=O)[C@H](CC(C)C)NC(=O)[C@@H](N)C(C)C)C(=O)N[C@@H](CO)C(=O)N[C@@H](CCC(N)=O)C(=O)N[C@@H](CCC(=O)O)C(=O)N[C@@H](CC(C)C)C(=O)N[C@@H](Cc1cnc[nH]1)C(=O)N[C@@H](CCCCN)C(=O)N[C@@H](CC(C)C)C(=O)N[C@@H](CCC(N)=O)C(=O)N[C@H](C(=O)N[C@@H](Cc1ccc(O)cc1)C(=O)N1CCC[C@H]1C(=O)N[C@@H](CCCNC(=N)N)C(=O)N[C@H](C(=O)N[C@@H](CC(N)=O)C(=O)N[C@H](C(=O)NCC(=O)N[C@@H](CO)C(=O)NCC(=O)N[C@H](C(=O)N1CCC[C@H]1C(N)=O)[C@@H](C)O)[C@@H](C)O)[C@@H](C)O)[C@@H](C)O,-7,8,nt,nt
Cc1cc(C)c(OCCOCCn2c(-c3ccc(Cl)cc3)nc3ccccc3c2=O)c(C)c1,nt,nt,7%,8%
COc1ccc(CCNC(=O)c2ccc3c(c2)N(Cc2ccccc2Cl)C(=O)c2ccccc2S3)cc1OC,nt,nt,3%,-8%
Cc1ccc(NC(=O)c2c(-c3ccccc3Cl)noc2C)nc1,-1,8,1%,-17%
CN1CCc2c(sc(NC(=O)c3ccc4ccccc4c3)c2C(N)=O)C1,49*,92*,9%,nt
CCOC(=O)[C@H]1[C@H]2COc3cc(OC)ccc3[C@@H]2N2C(=O)CN(Cc3ccco3)C(=O)[C@@]12C,nt,nt,18µM*,-4%
